# Bioassay records deposited in PubChem BioAssay by National Center for Advancing Translational Sciences (NCATS).
# Gal4-VP16 FLuc: Gal4-VP16 reporter inhibition counter-screen; Drosophila S2 Gal4-VP16 UAS-luciferase, luminescence, 20 h; Potency, µM (highest dose often 53.6 µM), for inactives: top-dose activity, negative = inhibition, hits mostly inhibitors; 310,000 compounds, 3.5% hits;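 further: Gal4-VP16 expression switched on by copper sulfate through the metallothionein promoter; potency means the concentration at half of the fitted maximal effect; on the % scale 0 is the no-effect control and ±100 the full control effect; nearly all actives have a fitted effect of over 50% in size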
# TRPV1 ag: activates the human vanilloid receptor TRPV1. 320,000 compounds, 0.19% hits. Q8NER1. activation, % at 8.33 µM. AID 540275. TRPV1-expressing cells, Fluo-8 calcium influx, agonist mode; in the data active means activation above about 80%; inconclusive means between about 30% and that limit; further: 0% is about no effect
#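 Fluo-8 calcium influx in TRPV1-expressing cells, kinetic read (ex 480/em 520 nm). Compound added and read 3 min for agonist activity, followed by capsaicin at EC20 final and 2 min further read for enhancement.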
# uPA surface inh: inhibitors of cell surface uPA generation. cell surface uPA generation assay, qHTS. Potency, µM (series often up to 38.3 µM), inactives show at the top dose activity change, negative = inhibition, usual class: inhibitors. 330,000 compounds, 0.31% hits. AID 540303; active means well fitted inhibition curve with a large enough effect; inconclusive means small, poorly fitted or top-dose-only effect; inactive means no such curve, though single readings can be large or run the other way; tested in mouse RAW 264.7 cells; further: potency means the concentration at half of the fitted maximal effect; on the % scale 0 is the no-effect control and ±100 the full control effect; nearly all actives have a fitted effect of over 55% in size
# RORgamma inh: blocks mouse ROR gamma transcriptional activity; P51450; Drosophila S2 Gal4-RORgamma UAS-luciferase reporter, 20 h; Potency, µM (titrated, usually from 53.6 µM), inactives show at the highest dose activity change, negative = inhibition, hits mostly inhibitors; 310,000 compounds, 5.4% hits; further: potency means the concentration at half of the fitted maximal effect; on the % scale 0 is the no-effect control and ±100 the full control effect; nearly all actives have a fitted effect of over 60% in size
# Target sequence (P51450 whole entry, looked up, the tested form may be a part): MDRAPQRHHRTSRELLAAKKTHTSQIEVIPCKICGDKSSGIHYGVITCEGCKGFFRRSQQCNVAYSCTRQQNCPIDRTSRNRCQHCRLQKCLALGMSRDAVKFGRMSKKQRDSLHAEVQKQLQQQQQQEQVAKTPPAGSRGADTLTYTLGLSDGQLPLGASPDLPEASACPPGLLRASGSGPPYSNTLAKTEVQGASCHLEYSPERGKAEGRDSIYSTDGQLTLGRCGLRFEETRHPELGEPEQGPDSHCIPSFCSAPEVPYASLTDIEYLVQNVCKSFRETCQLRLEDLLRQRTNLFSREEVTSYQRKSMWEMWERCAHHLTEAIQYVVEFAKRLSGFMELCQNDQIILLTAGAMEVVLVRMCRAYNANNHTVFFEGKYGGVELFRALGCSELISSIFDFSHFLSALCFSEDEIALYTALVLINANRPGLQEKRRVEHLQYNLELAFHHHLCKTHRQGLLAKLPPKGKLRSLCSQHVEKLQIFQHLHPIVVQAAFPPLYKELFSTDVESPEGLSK
#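 Compounds are pin-transferred onto Drosophila Schneider cells expressing a copper-inducible Gal4–ROR gamma transactivation domain fusion. After 1 hr, copper sulfate is added to 700 uM final; luciferase is read 20 hr later.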
# TRPV1 potentiator: human TRPV1 potentiation; Q8NER1; TRPV1-expressing cells, Fluo-8 calcium influx, capsaicin EC20 potentiation; potentiation, % at 8.33 µM; 320,000 compounds, 0.02% hits; AID 540277; in the data active means potentiation above about 80%; inconclusive means between about 30% and that limit; further: 0% is about no effect
#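 Cells expressing TRPV1 were dye-loaded with Fluo-8 and read kinetically: 10 s baseline, 3 min after compound (agonist portion), then 2 min after EC20 capsaicin (allosteric enhancer portion). Calcium-bound dye fluorescence at 480/520 nm.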
# Active calls of the source: *; ? = inconclusive; nt = no result given; [ ] = dose if it differs, or a comment. In the library only some 5.8% were active in any assay of this set; here they are far more common. Unless noted, the call rests on the fitted dose curve; in most records, active means well fitted curve in the direction sought with a large enough effect; inconclusive means small, poorly fitted or top-dose-only effect, or another doubt; inactive means no such curve, though single readings can be large; an effect the other way counts as inactive or inconclusive.
SMILES,Gal4-VP16 FLuc,TRPV1 ag,uPA surface inh,RORgamma inh,TRPV1 potentiator
COc1ccccc1NC(=S)N1CCN(c2ccccc2F)CC1,?,0,6%,?,-1
CCOC(=O)[C@@H]1[C@H]2COc3cc(OC)ccc3[C@@H]2N2C(=O)N(c3ccc(Br)cc3)C(=O)[C@@]12C,-3%,-4,0%,7.9µM*,-15
CC1(OC(=O)c2cnc3ccccc3n2)C(=O)C=C2C=C(c3ccsc3)OC=C2C1=O (stereo not drawn),-9%,nt,nt,15%,nt
CC(c1ccccc1)n1c(Cn2ncc3ccccc3c2=O)n[nH]c1=S (stereo not drawn),-19%,6,7%,-5%,0
O=C(Oc1cccc2cccnc12)c1cccs1,2.8µM*,-1,-1%,1.6µM*,4
CC1=C(/C=C/C(C)=C/C=C/C(C)=C/C=C/C=C(C)/C=C/C=C(C)/C=C/C2=C(C)C(=O)CCC2(C)C)C(C)(C)CCC1=O,-5%,nt,nt,-17%,nt
O=C(Nc1cccc(Cl)c1)Nc1sccc1-c1nc2ccccc2s1,19%,6,5%,?,?
COc1ccc(/C=N/OCC(=O)NC(c2ccccc2)c2ccccc2)cc1OC,1.6µM*,21,-10%,?,-3
CCOC(=O)C(C(=O)OCC)C(Nc1cccc(Br)c1)c1ccccc1 (stereo not drawn),?,6,-12%,11µM*,-18
N[C@H](Cn1ccc(=O)n(Cc2ccccc2C(=O)O)c1=O)C(=O)O,6%,nt,nt,7%,nt
CCC(C)c1ccc(NC(=S)NCc2cccs2)cc1 (stereo not drawn),11µM*,?,nt,7.1µM*,5
O=C1CC(NCc2ccc3c(c2)OCO3)C(=O)N1CCc1ccccc1 (stereo not drawn),-9%,nt,10%,-3%,nt
CC1=C(C(=O)c2ccccc2)C(c2cn(-c3ccccc3)nc2-c2ccc(Cl)cc2)NC(=S)N1 (stereo not drawn),3.5µM*,-2,nt,5.6µM*,-6
C=CCNC(=S)NNC(=O)c1cccnc1,-17%,3,1%,?,1
FC(F)(F)c1cc(CCN2C(=S)NC[C@@H]2c2ccccc2)cc(C(F)(F)F)c1,11µM*,3,14%,5.6µM*,-19
COc1ccc(C(=O)NC(=S)Nc2ccc(N3CCOCC3)cc2)cc1Cl,7.9µM*,-1,-4%,4.5µM*,-2
Clc1ccccc1-c1nc(NC2CCNCC2)c2ccccc2n1,-4%,nt,nt,18%,nt
O=C(CCNS(=O)(=O)c1ccc(Cl)cc1)Nc1ccncc1,1%,0,2%,-3%,1
C(=N\Nc1nc(Nc2ccccc2)nc(N2CCCCC2)n1)/c1ccco1,13µM*,?,nt,2.2µM*,-9
O=C(COC(=O)c1cccc(S(=O)(=O)N2CCCCC2)c1)NC1CCCCC1,nt,?,8%,nt,-14
CC(C)CC(=O)OC1C(N2CCOCC2)c2c(ccc(/C=C/C(=O)N3CCOCC3)c2O)OC1(C)C (stereo not drawn),-1%,81*,3%,?,-2
Fc1ccc(-c2n[nH]c(=S)n2/N=C/c2c[nH]c3ccccc23)cc1,0%,3,1%,?,-3
CCn1c(=O)c([N+](=O)[O-])c(Cl)c2ccccc21,8.9µM*,1,-4%,7.9µM*,-17
N#CC1=C(SCC(=O)NC2CC2)NC(=O)C(C#N)C12CCCCC2 (stereo not drawn),-4%,3,13%,-3%,4
Cc1ccc(C)c(N2CN(CCC3=CCCCC3)CNC2=S)c1,4.5µM*,11,2%,3.2µM*,-12
SMILES,Gal4-VP16 FLuc,TRPV1 ag,uPA surface inh,RORgamma inh,TRPV1 potentiator
CC1CC(C)(C)NC(=S)N1CCCC(=O)Nc1ccc(Br)cc1 (stereo not drawn),?,9,-9%,4µM*,-7
CCOC(=O)Nc1ccc2nc(Sc3ccc(Cl)cc3)sc2c1,?,1,1.6µM*,?,5
COC(=O)Cc1ccc(NC(=S)N2CCN(c3ccccn3)CC2)cc1,-4%,7,-7%,15%,5
O=C(O)C1NCCN(C(=O)c2ccc3c(ccc4ccccc43)c2)C1C(=O)O (stereo not drawn),-9%,nt,nt,-6%,nt
S=c1[nH]nc(CCc2ccccc2)n1-c1ccccc1,11µM*,-6,3%,5.6µM*,8
CCOCCCNC(=S)Nc1ccc2nc(N3CCCC3)cc(C)c2c1,1%,-6,-7%,-43%,4
Cc1ccc(Sc2ncnc3onc(C)c23)cc1,22µM*,4,-11%,10µM*,-2
CCCn1c(=O)c2ccccc2n2c(=S)[nH]nc12,-6%,-5,0%,-9%,5
Cc1ccc(NS(=O)(=O)c2ccc(NC(=O)C3CC3)cc2)c(C)c1,25µM*,7,6%,82%,3
COC(=O)c1ccc(C2NC(=S)N(c3ccccc3)C(C)=C2C(=O)Nc2ccccc2OC)cc1 (stereo not drawn),?,3,8%,10µM*,20
